# Results as given in PubChem BioAssay.
# Records with an inconclusive call do not appear. Active and inactive are the calls of the source. Unless noted, no cut-off is given here; in the data, nearly all actives have IC50 up to about 30 µM.
# Test: JHH-DIPG-1 glioma cell viability, MIPE5.0 library, CellTiter-Glo luminescence, qHTS (AID 1347067; cut-off not given, nearly all actives have AC50 up to about 26 µM;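 note: cells exposed to compound for 48 hours before readout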)
# Conditions: JHH-DIPG-1 glioma viability, CellTiter-Glo ATP luminescence
Compound,AC50,outcome
COc1ccc2c(Oc3ccc(NC(=O)c4c(C)n(CC(C)(C)O)n(-c5ccccc5)c4=O)cc3F)ccnc2c1,20.9 µM (active),–
CC(C)(C)c1nc(-c2cccc(NS(=O)(=O)c3c(F)cccc3F)c2F)c(-c2ccnc(N)n2)s1,–,inactive
COc1cc2c(cc1Cc1cccc(Cl)c1F)c(=O)c(C(=O)O)cn2[C@H](CO)C(C)C,26.3 µM (active),–
CC(=O)NCCC(=O)N[C@@H](CCC(N)=O)C(=O)N[C@@H](CO)C(=O)N[C@@H](CCC(N)=O)C(=O)N[C@@H](CCC(N)=O)C(=O)N[C@H](C(=O)N[C@@H](Cc1ccccc1)C(=O)N[C@]1(C)CCCCCC/C=C\CCC[C@@](C)(C(=O)N[C@@H](CCC(N)=O)C(=O)N[C@@H](CC(N)=O)C(N)=O)NC(=O)[C@H](CC(C)C)NC(=O)[C@H](CC(C)C)NC(=O)[C@@H](CCCNC(=N)N)NC(=O)[C@H](Cc2c[nH]c3ccccc23)NC(=O)[C@H](CC(C)C)NC(=O)[C@H](CC(N)=O)NC1=O)[C@H](C)O,–,inactive
CCOc1cc(N2CCC(O)CC2)ccc1Nc1ncc2c(n1)N(C)c1ccccc1C(=O)N2C,20.9 µM (active),–
NS(=O)(=O)c1ccc(NC2=CC(=O)c3ccccc3C2=O)cc1,20.9 µM (active),–
Cc1ccc(-n2[nH]c(C)c(N=Nc3cccc(-c4cccc(C(=O)O)c4)c3O)c2=O)cc1C,–,inactive
COc1ccc(C(=O)CC2(O)C(=O)Nc3c(Cl)ccc(Cl)c32)cc1 (centres undefined),2.63 µM (active),–
CCCCOCCOc1nc(-c2ccc(C(=O)O)c(F)c2)sc1C,–,inactive
Nc1ncnc2c1c(-c1cccc(OCc3ccccc3)c1)cn2C1CC(CN2CCC2)C1 (centres undefined),6.61 µM (active),–
COc1cc(C(=O)N2CCC(N3CCN(C)CC3)CC2)ccc1Nc1ncc2c(n1)N(C)c1ccccc1C(=O)N2C,18.6 µM (active),–
Cc1ccccc1C(C(=O)NC1CCCCC1)N(C(=O)CNc1ccc(C#N)cc1)c1cccc(F)c1 (centres undefined),–,inactive
C[C@H](c1ccc(F)cc1CCCC(=O)O)N(c1cc(F)ccc1F)S(=O)(=O)c1ccc(Cl)cc1,–,inactive

# Test: growth inhibition of DIPG cells – cell-based, MIPE5.0 library, qHTS (AID 1347068);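 for IC50: cells exposed to compound for 48 hours before viability readout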
# Conditions: SU-DIPG-XXV viability
Compound,outcome,IC50
COc1ccc2c(Oc3ccc(NC(=O)c4c(C)n(CC(C)(C)O)n(-c5ccccc5)c4=O)cc3F)ccnc2c1,inactive,–
Nc1nc(N)c(N=O)c(OCC2CCCCC2)n1,–,14.8 µM (active)
CC(C)(C)c1nc(-c2cccc(NS(=O)(=O)c3c(F)cccc3F)c2F)c(-c2ccnc(N)n2)s1,inactive,–
N#Cc1c(C2CCNCC2)cc(-c2c(O)cccc2OCC2CC2)nc1N,–,20.9 µM (active)
CCCn1c(=O)c2[nH]c(-c3cnn(Cc4cccc(C(F)(F)F)c4)c3)nc2n(CC)c1=O,inactive,–
CC(=O)NCCC(=O)N[C@@H](CCC(N)=O)C(=O)N[C@@H](CO)C(=O)N[C@@H](CCC(N)=O)C(=O)N[C@@H](CCC(N)=O)C(=O)N[C@H](C(=O)N[C@@H](Cc1ccccc1)C(=O)N[C@]1(C)CCCCCC/C=C\CCC[C@@](C)(C(=O)N[C@@H](CCC(N)=O)C(=O)N[C@@H](CC(N)=O)C(N)=O)NC(=O)[C@H](CC(C)C)NC(=O)[C@H](CC(C)C)NC(=O)[C@@H](CCCNC(=N)N)NC(=O)[C@H](Cc2c[nH]c3ccccc23)NC(=O)[C@H](CC(C)C)NC(=O)[C@H](CC(N)=O)NC1=O)[C@H](C)O,inactive,–
COCCOC(=O)C1=C(C)NC2=C(C(=O)CC(c3ccccc3OC)C2)C1c1cccc(O)c1 (centres undefined),inactive,–
CCOc1cc(N2CCC(O)CC2)ccc1Nc1ncc2c(n1)N(C)c1ccccc1C(=O)N2C,–,18.6 µM (active)
Fc1ccc(CNc2ncnc3ccc(F)cc23)cc1,inactive,–
Cc1ccc(-n2[nH]c(C)c(N=Nc3cccc(-c4cccc(C(=O)O)c4)c3O)c2=O)cc1C,inactive,–
CCCCOCCOc1nc(-c2ccc(C(=O)O)c(F)c2)sc1C,inactive,–
COc1cc(C(=O)N2CCC(N3CCN(C)CC3)CC2)ccc1Nc1ncc2c(n1)N(C)c1ccccc1C(=O)N2C,–,20.9 µM (active)
Cc1ccccc1C(C(=O)NC1CCCCC1)N(C(=O)CNc1ccc(C#N)cc1)c1cccc(F)c1 (centres undefined),inactive,–
COc1ccc(-c2c(-c3ccc(O)cc3O)n[nH]c2C)cc1,inactive,–
C[C@H](c1ccc(F)cc1CCCC(=O)O)N(c1cc(F)ccc1F)S(=O)(=O)c1ccc(Cl)cc1,inactive,–
O=C(Nc1nc2ccccc2n1CCN1CCOCC1)c1cccc([N+](=O)[O-])c1,inactive,–
